Screening results: PubChem BioAssay, National Center for Advancing Translational Sciences (NCATS)
DT40 TDP1 no CPT – qHTS for Inhibitors of human tyrosyl-DNA phosphodiesterase 1 (TDP1): qHTS in cells in absence of CPT. 420,000 tested, 15% active. Potency, µM (doses to about 46.2 µM), most hits filed as inhibitors. DT40 Tdp1-/- hTDP1 cells, no CPT, ATP luminescence, 48 h; also: nearly all actives have a fitted effect of over 55% in size
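Camptothecin absent (DMSO only). Human TDP1-complemented DT40 knockout cells, 400 cells/well, 37 °C for minimum 48 hr; ATP measured via CellTiter-Glo, 30 min dark incubation, luminescence.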
ELG1 DNA repair – qHTS screen for small molecules that inhibit ELG1-dependent DNA repair in human embryonic kidney (HEK293T) cells expressing luciferase-tagged ELG1; HEK293T ELG1-luciferase reporter, luminescence, 16 h; DNA damage induced by 5-fluorouridine; Potency, µM (doses to about 46.1 µM), most hits filed as inhibitors; 330,000 tested, 2.3% active; AID 504467, 2011; also: nearly all actives have a fitted effect of over 55% in size
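DMSO vehicle served as the neutral condition. Each well held 2,000 cells given 5-fluorouridine plus compound; after 16 hr at 37 °C/5% CO2, ONE-Glo was added and luciferase measured 30 min later.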
HT1080 IDH1KD tx – qHTS for induction of synthetic lethality in tumor cells producing 2HG: qHTS for the HT-1080-IDH1KD cell line; HT-1080 IDH1 knockdown viability, ATP luminescence, 48 h; Potency, µM (titrated, usually from 46.1 µM), hits mostly cytotoxic; 360,000 tested, 2% active; AID 686971, 2013
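CellTiter-Glo luminescence after 48 h compound exposure at 37 degrees C of IDH1-knockdown HT-1080 cells in 5% FBS RPMI. %Activity scaled between DMSO wells and cell-free media wells, with curves fitted and assigned curve classes.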
IL-1B inflam inh – qHTS for Inhibitors of Inflammasome Signaling: IL-1-beta AlphaLISA Primary Screen; THP-1 LPS/ATP IL-1B secretion, AlphaLISA, 16 h; hits give low values; activity change, % at 57.5 µM; 360,000 tested, 4.7% active; AID 743279, 2014; in the data active = activity change below about -50%; inconclusive = mostly about -30% to -49%
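Secreted IL-1B measured by AlphaLISA bead assay after 16 h compound exposure of THP-1 cells; compounds (final up to 57.5 uM) added 1 h before LPS (250 ng/mL) and ATP (1.25 mM) stimulation; lower signal means less secretion.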
HT1080-NT tox – qHTS for induction of synthetic lethality in tumor cells producing 2HG: qHTS for the HT-1080-NT fibrosarcoma cell line; HT-1080-NT fibrosarcoma viability, CellTiter-Glo ATP luminescence, 48 h; Potency, µM (series often up to 46.1 µM), usual class: cytotoxic; 360,000 tested, 1.6% active;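 also: NT is the 2HG producing partner of a matched IDH1 knockdown line; nearly all actives have a fitted effect of over 55% in size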
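HT-1080-NT; 750 cells/well; 5% FBS RPMI; 48 h compound, 37 degrees C; CellTiter-Glo luminescence; curve fitting and curve-class assignment.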
TDP1 cell CPT – qHTS for Inhibitors of human tyrosyl-DNA phosphodiesterase 1 (TDP1): qHTS in cells in presence of CPT; chicken DT40 Tdp1-/-;hTDP1 cells + 20 nM CPT, ATP luminescence, 48 h; Potency, µM (titrated, usually from 46.2 µM), actives largely listed as inhibitors; 420,000 tested, 12% active; AID 686979, 2013; also: nearly all actives have a fitted effect of over 55% in size
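Chicken DT40 Tdp1-/- cells complemented with human TDP1, 400 cells/well, exposed to compounds plus 20 nM camptothecin for at least 48 h at 37 C; viability read as ATP content by CellTiter-Glo luminescence.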
Hits are given with their value. Shown are actives, neighbours in structure and some others; about 19% of the full set was active somewhere. Unless noted, calls follow the shape of the dose curve; as a rule, active = well fitted curve in the direction sought with a large enough effect; inconclusive = small, poorly fitted or top-dose-only effect, or another doubt; inactive = no such curve, though single readings can be large; an effect the other way counts as inactive or inconclusive.

For CC1=C(C(=O)N(C)C)CC(CC(=O)NCc2cccs2)C(=O)N1CCCN1CCCC1=O (stereo unspecified) the results were DT40 TDP1 no CPT inactive, HT1080 IDH1KD tx inactive, IL-1B inflam inh inactive, HT1080-NT tox inactive and TDP1 cell CPT inactive.
Screening COc1cccc(/C=N/n2cnc3c(cnn3-c3ccccc3)c2=O)c1 returned DT40 TDP1 no CPT inactive, ELG1 DNA repair inactive, HT1080 IDH1KD tx inactive, IL-1B inflam inh inactive, HT1080-NT tox inactive and TDP1 cell CPT inactive.
`CC1(C(=O)NS(=O)(=O)c2cccs2)CCN1C(=O)c1ccco1` (stereo unspecified) gave DT40 TDP1 no CPT inactive, HT1080 IDH1KD tx inactive, IL-1B inflam inh inactive, HT1080-NT tox inactive and TDP1 cell CPT inactive.
Cc1cccc(Cn2cnc3c(nnn3Cc3ccccc3F)c2=O)c1 was read as DT40 TDP1 no CPT 28µM, ELG1 DNA repair inconclusive, HT1080 IDH1KD tx inactive, IL-1B inflam inh inactive, HT1080-NT tox inactive and TDP1 cell CPT inconclusive.
`CCOC(=O)C1(C)CCN1C(=O)c1cc2ccccc2s1` (stereo unspecified) gave DT40 TDP1 no CPT inconclusive, HT1080 IDH1KD tx inactive, IL-1B inflam inh inactive, HT1080-NT tox inactive and TDP1 cell CPT inconclusive.
`CCCS(=O)(=O)NC(=O)C1(C)CCCN(C(=O)COc2ccccc2)C1` (stereo unspecified) gave DT40 TDP1 no CPT inactive, HT1080 IDH1KD tx inactive, IL-1B inflam inh inactive, HT1080-NT tox inactive and TDP1 cell CPT inactive.
Screening COc1ccc(CN(C)CC(=O)Nc2cccc(S(=O)(=O)N(C)c3ccccc3)c2)c(OC)c1 returned DT40 TDP1 no CPT inconclusive, ELG1 DNA repair inconclusive, HT1080 IDH1KD tx inactive, IL-1B inflam inh inactive, HT1080-NT tox inactive and TDP1 cell CPT inconclusive.
For N#C/C(=C/c1ccccc1)C(=O)NCc1ccccc1 the results were DT40 TDP1 no CPT inconclusive, ELG1 DNA repair inactive, HT1080 IDH1KD tx inactive, IL-1B inflam inh -77.3, HT1080-NT tox inactive and TDP1 cell CPT inactive.
`Cc1cc(C)c2[nH]c(=O)c(CN(CC3CCCO3)S(=O)(=O)c3ccc4c(c3)OCCO4)cc2c1` (stereo unspecified) gave DT40 TDP1 no CPT 23µM, ELG1 DNA repair inconclusive, HT1080 IDH1KD tx inactive, IL-1B inflam inh inconclusive, HT1080-NT tox inactive and TDP1 cell CPT inconclusive.
COc1ccc2oc(=N)c(C(=O)Nc3ccc(Cl)cc3)cc2c1 was read as DT40 TDP1 no CPT inactive, ELG1 DNA repair inconclusive, HT1080 IDH1KD tx inactive, IL-1B inflam inh inactive, HT1080-NT tox inactive and TDP1 cell CPT inactive.
CCCn1c2ccc(C)cc2c2nnc(SCCN3CCOCC3)nc21 was read as DT40 TDP1 no CPT 16.4µM, ELG1 DNA repair inconclusive, HT1080 IDH1KD tx inconclusive, IL-1B inflam inh -61.3, HT1080-NT tox inconclusive and TDP1 cell CPT inconclusive.
Screening N=c1nc(N)nc2n1NC(c1ccc(F)cc1)=CS2 returned DT40 TDP1 no CPT 16µM, ELG1 DNA repair inconclusive, HT1080 IDH1KD tx inconclusive, IL-1B inflam inh inconclusive, HT1080-NT tox inconclusive and TDP1 cell CPT 18µM.
Cc1cc(=O)[nH]c(SCC(=O)Nc2cccc(S(=O)(=O)N3CCOCC3)c2)n1 was read as DT40 TDP1 no CPT inactive, ELG1 DNA repair inconclusive, HT1080 IDH1KD tx inactive, IL-1B inflam inh inactive, HT1080-NT tox inactive and TDP1 cell CPT inactive.
`COC(=O)c1ccc(CSc2ccc3nnc(-c4cccc(F)c4)n3n2)o1` gave DT40 TDP1 no CPT 7.3µM, ELG1 DNA repair inconclusive, HT1080 IDH1KD tx inconclusive, IL-1B inflam inh inactive, HT1080-NT tox inactive and TDP1 cell CPT inactive.
For COc1ccc(OC)c(NC(=O)c2ccc(CSc3nnc(C)s3)cc2)c1 the results were DT40 TDP1 no CPT inconclusive, ELG1 DNA repair inactive, HT1080 IDH1KD tx inactive, IL-1B inflam inh -59.8, HT1080-NT tox inactive and TDP1 cell CPT inactive.
Cc1cc(C)cc(N(C(=O)c2ccccn2)C(C(=O)NC2CCCCC2)c2cccs2)c1 (stereo unspecified) was read as DT40 TDP1 no CPT inactive, ELG1 DNA repair inactive, HT1080 IDH1KD tx inconclusive, IL-1B inflam inh inactive, HT1080-NT tox inactive and TDP1 cell CPT inconclusive.
